Laboratory results from PubChem BioAssay.
Calls of active or inactive are those of the source.

Target: NADPH oxidase 4 (Homo sapiens) (UniProt Q9NPH5)
Test: NOX4-dependent H2O2 signal modulators, primary screen, NOX inhibitor project, cell-based, HEK293-NOX4, tetracycline-induced, Amplex Red fluorescence (AID 1160)
Details: 45 min, higher = more signal, called active from +8 up or from −8 down

Chain of NADPH oxidase 4 (Homo sapiens) (Q9NPH5 whole entry, looked up): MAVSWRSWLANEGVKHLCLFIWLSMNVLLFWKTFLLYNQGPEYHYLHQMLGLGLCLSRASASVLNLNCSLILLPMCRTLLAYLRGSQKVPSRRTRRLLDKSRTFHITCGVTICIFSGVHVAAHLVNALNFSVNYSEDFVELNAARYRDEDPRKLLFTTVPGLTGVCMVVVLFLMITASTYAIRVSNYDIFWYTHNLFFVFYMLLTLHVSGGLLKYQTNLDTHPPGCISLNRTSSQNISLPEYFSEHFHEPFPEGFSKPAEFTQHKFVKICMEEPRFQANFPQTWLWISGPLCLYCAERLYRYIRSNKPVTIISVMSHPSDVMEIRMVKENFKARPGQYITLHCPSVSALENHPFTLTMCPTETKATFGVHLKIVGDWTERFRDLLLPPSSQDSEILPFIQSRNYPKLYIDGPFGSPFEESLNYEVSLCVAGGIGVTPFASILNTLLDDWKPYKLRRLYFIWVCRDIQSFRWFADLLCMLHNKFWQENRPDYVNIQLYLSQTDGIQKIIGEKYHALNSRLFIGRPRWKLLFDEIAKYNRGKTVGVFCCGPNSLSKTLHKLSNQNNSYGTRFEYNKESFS

Row | Structure (SMILES) | z-score
1 | O=C1OCCC=C[C@H]2OC34C=CCN(Cn5nnc6ccccc65)C(=O)[C@H]3N(CCCCCCO)C(=O)[C@@H]4C12 (some centres not stated) | -0.201 (inactive)
2 | CN(C)C(=O)[C@@]1(CCS(=O)(=O)c2ccccc2)N=C(c2ccc(OCCCO)cc2)O[C@H]1c1ccccc1 | 0.114 (inactive)
3 | CCCCN1CC=CC23O[C@@H]4/C=C\CCC(C)OC(=O)C4[C@H]2C(=O)N(C(CO)C(C)C)[C@@H]3C1=O (some centres not stated) | -0.506 (inactive)
4 | COC(=O)[C@H](Cc1ccccc1)N1CC(/C=C/C2CC2)=C[C@H]1[C@H](O)Cc1ccccc1 | -0.819 (inactive)
5 | CCCCCCc1nc(C2CC2)cc2c1[Si](C(C)C)(C(C)C)OC2 | -2.12 (inactive)
6 | Cc1ccc(S[C@]2(C(=O)NCC(F)(F)F)CC(=O)N(C3CCCCC3)[C@@H]2c2ccc(CO)cc2I)cc1 | 0.661 (inactive)
7 | CCCC[C@@H]1C[C@H]1[C@@H](NC(=O)Cc1ccccc1)c1ccc(-c2ccccc2)cc1 | -0.123 (inactive)
8 | COC(=O)[C@@]1(Cc2ccc(OC)cc2)[C@H]2c3cc(C(=O)N(C)C)n(Cc4ccc(Cl)c(C(F)(F)F)c4)c3C[C@H]2CN1C(=O)c1ccccc1 | -0.227 (inactive)
9 | C=C(C)C1CCC(C(O)C2C=CC3C(=O)N(C)C(=O)C3N2N2CCCCC2)CC1 (configuration not stated) | 0.773 (inactive)
10 | COCCOC(=O)N1C(=O)[C@@]2(c3cc(C#CCNC(N)=O)ccc31)[C@H](C(=O)N1CCc3cc(OC)c(OC)cc3C1)[C@H]1C(=O)O[C@H](c3ccccc3)[C@H](c3ccccc3)N1[C@@H]2c1ccccc1OCCO | 1.09 (inactive)
11 | O=C1OCCC/C=C\[C@H]2OC34C=CCN(CCN5CCOCC5)C(=O)[C@H]3N(CCCCCCO)C(=O)[C@@H]4C12 (some centres not stated) | -0.153 (inactive)
12 | C#CCN([C@@H](Cc1ccc(O)cc1)C(=O)OC)[C@@H](/C=C/C1CC1)[C@H](O)Cc1ccccc1 | -0.606 (inactive)
13 | O=C1O[C@@H](c2ccccc2)[C@@H](c2ccccc2)N2[C@@H](c3ccccc3OCCO)[C@]3(C(=O)Nc4ccc(C#CCCO)cc43)[C@@H](C(=O)N3CCCCCCC3)[C@H]12 | 0.486 (inactive)
14 | CCOC(=O)C1=C[C@@H](c2ccccc2)N(S(=O)(=O)c2ccc(C)cc2)[C@H]1c1ccccc1Cl | 0.138 (inactive)
15 | CCCNC(=O)[C@@]1(c2ccc([N+](=O)[O-])cc2)CC(=O)N(C2CCCCC2)[C@@H]1c1ccc(CO)cc1 | 0.901 (inactive)
16 | COC(=O)Cn1c(C(=O)N(C)C)cc2c1C[C@H]1CN(C(=O)c3ccccc3)[C@@](Cc3ccc(F)cc3)(C(=O)OC)[C@@H]21 | -0.765 (inactive)
17 | O=C1C[C@@](C(=O)NCCN2CCOCC2)(c2ccc([N+](=O)[O-])cc2)[C@@H](c2ccc(CO)cc2I)N1C1CCCCC1 | -1.09 (inactive)
18 | C=CCN1Cc2ccccc2[C@H]2OC(c3ccc(OCCCO)cc3)=N[C@@]2(CC=C)C1=O | 0.367 (inactive)
19 | O=C1c2ccccc2[C@](Cc2ccccc2I)(C(=O)NCC(F)(F)F)[C@H](c2ccc(CO)cc2)N1C1CCCCC1 | 0.179 (inactive)
20 | COc1ccc(C(O)C2C=CC3C(=O)N(c4ccccc4)C(=O)C3N2Nc2ccc([N+](=O)[O-])cc2)cc1 (configuration not stated) | -2.79 (inactive)
21 | COCCOC(=O)N1C(=O)[C@@]2(c3cc(C#CCC(C(=O)OC)C(=O)OC)ccc31)[C@H](C(=O)N1CCc3cc(OC)c(OC)cc3C1)[C@H]1C(=O)O[C@H](c3ccccc3)[C@H](c3ccccc3)N1[C@@H]2c1ccc(OCCO)cc1 | 1.19 (inactive)

Target: NADPH oxidase 5 (Homo sapiens) (UniProt Q96PH1)
Sequence (Q96PH1 whole entry, looked up): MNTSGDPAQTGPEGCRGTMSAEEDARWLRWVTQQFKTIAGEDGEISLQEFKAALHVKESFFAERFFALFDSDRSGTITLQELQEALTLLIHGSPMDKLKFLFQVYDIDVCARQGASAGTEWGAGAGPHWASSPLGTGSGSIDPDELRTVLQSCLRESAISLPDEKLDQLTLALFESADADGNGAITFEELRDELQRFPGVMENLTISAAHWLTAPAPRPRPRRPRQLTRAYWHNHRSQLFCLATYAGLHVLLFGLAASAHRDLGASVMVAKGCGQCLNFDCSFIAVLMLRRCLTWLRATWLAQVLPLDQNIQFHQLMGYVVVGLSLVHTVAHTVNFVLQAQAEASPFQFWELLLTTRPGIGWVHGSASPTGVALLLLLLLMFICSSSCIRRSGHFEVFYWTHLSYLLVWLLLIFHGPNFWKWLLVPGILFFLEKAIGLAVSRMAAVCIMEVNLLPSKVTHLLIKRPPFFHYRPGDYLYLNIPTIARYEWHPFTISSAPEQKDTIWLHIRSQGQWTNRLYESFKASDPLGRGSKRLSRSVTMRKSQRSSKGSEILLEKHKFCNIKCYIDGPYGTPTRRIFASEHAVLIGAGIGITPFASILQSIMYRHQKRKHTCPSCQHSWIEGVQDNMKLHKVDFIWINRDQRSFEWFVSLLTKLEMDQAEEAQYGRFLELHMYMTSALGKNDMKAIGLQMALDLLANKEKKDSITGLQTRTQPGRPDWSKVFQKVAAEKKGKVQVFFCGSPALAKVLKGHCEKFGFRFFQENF
Test: NOX5-dependent H2O2 signal modulators, primary screen, NOX inhibitor project, cell-based, HEK293-NOX5, Amplex Red fluorescence (AID 1161)
Details: HEK293-NOX5, ionomycin, 45 min, higher = more signal

Row | Structure (SMILES) | z-score
22 | COc1ccc([Si](C)(C)[C@H]2[C@H](CCO)O[C@@]3(C(=O)N(Cc4cccc(N5C(=O)COc6ccccc65)c4)c4ccccc43)[C@@H]2C)cc1 | 1.09
23 | CC(C)(C)OC(=O)CC[C@@]1(C(=O)NCc2ccccc2)N=C(c2ccc(OCCCO)cc2)O[C@@H]1c1ccccc1N=[N+]=[N-] | -1.86
24 | CN(C)CCCNC(=O)[C@@]1(c2ccc([N+](=O)[O-])cc2)CC(=O)N(CC23CC4CC(CC(C4)C2)C3)[C@@H]1c1ccc(CO)cc1I | -7.32
25 | C=C[C@@H](OC)[C@H](OC(=O)Nc1ccc(SC)cc1)c1ccc(O)c(F)c1 | -1.26
26 | CCC(CC)C(O)C1C=CC2C(=O)N(c3ccccc3)C(=O)C2N1Nc1ccc(C(C)C)cc1 (configuration not stated) | -3.75
27 | COC(=O)[C@@]1(Cc2ccc(F)cc2)[C@H]2c3cc(C(=O)N(C)C)n(CCc4ccc(O)c(OC)c4)c3C[C@H]2CN1C(=O)c1ccccc1 | -0.245
28 | CC(C)[Si](C#CCCCC#N)(O[C@H](c1ccccc1)c1cn([C@H](CO)Cc2ccccc2)nn1)C(C)C | 0.317
29 | Cc1cc(C)c(C(O)C2C=CC3C(=O)NC(=O)C3N2Nc2ccc(Cl)cc2Cl)c(C)c1 (configuration not stated) | -1.3
30 | CCOc1cc(C(O)C2C=CC3C(=O)N(C)C(=O)C3N2Nc2ccccc2)ccc1O (configuration not stated) | -1.78
31 | O=C1O[C@H](c2ccccc2)[C@H](c2ccccc2)N2[C@H]1[C@@H](C(=O)Nc1nc3ccccc3s1)[C@]1(C(=O)Nc3ccc(C#CCCO)cc31)[C@H]2c1ccc(O)cc1 | -0.901
32 | CC(C)OC(=O)C=C1C[C@@H](c2ccc(C(F)(F)F)cc2)O[C@@H](c2ccc(C(F)(F)F)cc2)O1 | -0.0582
33 | CN(C)C(=O)[C@]1(CCS(=O)(=O)c2ccccc2)N=C(c2ccc(OCCCO)cc2)O[C@@H]1c1ccccc1N=[N+]=[N-] | 1.24
34 | C=CCOC(=O)[C@H]1[C@@H]2C(=O)O[C@@H](c3ccccc3)[C@@H](c3ccccc3)N2[C@@H](c2ccc(OCCOC(=O)[C@H]3C[C@H]4C(=O)N[C@@H](CCCCNC(C)=O)C(=O)N4[C@H]3c3ccc(O)cc3)cc2)[C@]12C(=O)Nc1ccccc12 | 1.04
35 | CC(CO)N1C(=O)[C@@H]2[C@H]3C(=O)OCC=C[C@H]3OC23C=CCN(Cc2ccccc2)C(=O)[C@@H]13 (some centres not stated) | 1.49
36 | COCCOC(=O)N1C(=O)[C@@]2(c3cc(C#Cc4ccc(OC)cc4)ccc31)[C@H](C(=O)Nc1nc3ccccc3s1)[C@H]1C(=O)O[C@H](c3ccccc3)[C@H](c3ccccc3)N1[C@@H]2c1ccc(O)cc1 | 0.791
37 | O=C1OCCC=C[C@H]2OC34C=CCN(Cn5nnc6ccccc65)C(=O)[C@H]3N(CCCCCCO)C(=O)[C@@H]4C12 (some centres not stated) | 2.2
38 | CN(C)C(=O)[C@@]1(CCS(=O)(=O)c2ccccc2)N=C(c2ccc(OCCCO)cc2)O[C@H]1c1ccccc1 | -0.948
39 | CCCCN1CC=CC23O[C@@H]4/C=C\CCC(C)OC(=O)C4[C@H]2C(=O)N(C(CO)C(C)C)[C@@H]3C1=O (some centres not stated) | 2.14

Row | Structure (SMILES) | z-score
40 | COC(=O)[C@H](Cc1ccccc1)N1CC(/C=C/C2CC2)=C[C@H]1[C@H](O)Cc1ccccc1 | -0.607
41 | CCCCCCc1nc(C2CC2)cc2c1[Si](C(C)C)(C(C)C)OC2 | -4.98
42 | Cc1ccc(S[C@]2(C(=O)NCC(F)(F)F)CC(=O)N(C3CCCCC3)[C@@H]2c2ccc(CO)cc2I)cc1 | 2.07
43 | CCCC[C@@H]1C[C@H]1[C@@H](NC(=O)Cc1ccccc1)c1ccc(-c2ccccc2)cc1 | 1.09
44 | COC(=O)[C@@]1(Cc2ccc(OC)cc2)[C@H]2c3cc(C(=O)N(C)C)n(Cc4ccc(Cl)c(C(F)(F)F)c4)c3C[C@H]2CN1C(=O)c1ccccc1 | 1.57
45 | C=C(C)C1CCC(C(O)C2C=CC3C(=O)N(C)C(=O)C3N2N2CCCCC2)CC1 (configuration not stated) | 0.0159
46 | COCCOC(=O)N1C(=O)[C@@]2(c3cc(C#CCNC(N)=O)ccc31)[C@H](C(=O)N1CCc3cc(OC)c(OC)cc3C1)[C@H]1C(=O)O[C@H](c3ccccc3)[C@H](c3ccccc3)N1[C@@H]2c1ccccc1OCCO | -0.672
47 | O=C1OCCC/C=C\[C@H]2OC34C=CCN(CCN5CCOCC5)C(=O)[C@H]3N(CCCCCCO)C(=O)[C@@H]4C12 (some centres not stated) | 1.9
48 | C#CCN([C@@H](Cc1ccc(O)cc1)C(=O)OC)[C@@H](/C=C/C1CC1)[C@H](O)Cc1ccccc1 | -1.58
49 | O=C1O[C@@H](c2ccccc2)[C@@H](c2ccccc2)N2[C@@H](c3ccccc3OCCO)[C@]3(C(=O)Nc4ccc(C#CCCO)cc43)[C@@H](C(=O)N3CCCCCCC3)[C@H]12 | 1.69
50 | CCOC(=O)C1=C[C@@H](c2ccccc2)N(S(=O)(=O)c2ccc(C)cc2)[C@H]1c1ccccc1Cl | 0.405
51 | CCCNC(=O)[C@@]1(c2ccc([N+](=O)[O-])cc2)CC(=O)N(C2CCCCC2)[C@@H]1c1ccc(CO)cc1 | 0.877
52 | COC(=O)Cn1c(C(=O)N(C)C)cc2c1C[C@H]1CN(C(=O)c3ccccc3)[C@@](Cc3ccc(F)cc3)(C(=O)OC)[C@@H]21 | -1.26
53 | O=C1C[C@@](C(=O)NCCN2CCOCC2)(c2ccc([N+](=O)[O-])cc2)[C@@H](c2ccc(CO)cc2I)N1C1CCCCC1 | -1.5
54 | C=CCN1Cc2ccccc2[C@H]2OC(c3ccc(OCCCO)cc3)=N[C@@]2(CC=C)C1=O | 0.034
55 | O=C1c2ccccc2[C@](Cc2ccccc2I)(C(=O)NCC(F)(F)F)[C@H](c2ccc(CO)cc2)N1C1CCCCC1 | 1.69
56 | COc1ccc(C(O)C2C=CC3C(=O)N(c4ccccc4)C(=O)C3N2Nc2ccc([N+](=O)[O-])cc2)cc1 (configuration not stated) | -2.72
57 | COCCOC(=O)N1C(=O)[C@@]2(c3cc(C#CCC(C(=O)OC)C(=O)OC)ccc31)[C@H](C(=O)N1CCc3cc(OC)c(OC)cc3C1)[C@H]1C(=O)O[C@H](c3ccccc3)[C@H](c3ccccc3)N1[C@@H]2c1ccc(OCCO)cc1 | 1.42
